About 20,000 (21%) of roughly 96,000 compounds were called active.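 How the source made its calls: active means CYP2C19 inhibition above a set limit at 5 µM in the primary screen (cut at about 50% in these data); inactive means the rest.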 A selection follows.
Molecular target: Cytochrome P450 2C19 (Homo sapiens) (UniProt P33261)
Test: blockers of cytochrome P450 2C19 activity – biochemical, luminescence, ADME assay, primary screen (AID 778);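 further: plate controls were negative control wells for no effect and 2.5 mM tranylcypromine positive control for full effect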
Details: CYP2C19 Supersomes, luciferin-H EGE luminescence, 30 min; at 5 µM; hits give high values

Sequence of Cytochrome P450 2C19 (Homo sapiens) (P33261 whole entry, looked up): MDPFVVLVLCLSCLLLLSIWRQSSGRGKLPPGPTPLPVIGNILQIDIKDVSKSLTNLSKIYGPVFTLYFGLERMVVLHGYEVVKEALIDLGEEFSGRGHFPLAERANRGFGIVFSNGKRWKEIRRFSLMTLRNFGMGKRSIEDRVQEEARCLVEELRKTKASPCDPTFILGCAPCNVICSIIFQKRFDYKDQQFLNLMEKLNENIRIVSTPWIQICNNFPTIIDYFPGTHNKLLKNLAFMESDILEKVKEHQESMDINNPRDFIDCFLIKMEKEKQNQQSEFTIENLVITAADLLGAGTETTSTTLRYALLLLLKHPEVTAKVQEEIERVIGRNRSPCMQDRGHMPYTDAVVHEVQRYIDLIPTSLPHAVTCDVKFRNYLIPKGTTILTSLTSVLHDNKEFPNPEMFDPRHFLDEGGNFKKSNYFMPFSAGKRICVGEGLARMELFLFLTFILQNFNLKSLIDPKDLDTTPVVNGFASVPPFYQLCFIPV

inhibition, inactive:
O=C(NCC(F)(F)F)Nc1nnc(C(F)(F)F)s1 -26%
CC(C)(C)c1cc(CN2CCN(CCC#N)CC2)cc(C(C)(C)C)c1O -2.1%
CCOC(=O)CNC(=O)CSc1nnc(-c2cccc(OC)c2)n1CC 20.1%
NC(=O)C1CCN(C2OC(=O)c3ccccc32)CC1 (stereo not given) -2%
CCOC(=O)NNC(=O)c1ccc(Cl)cc1 6.6%
CCn1c(SCC(=O)Nc2cccc(F)c2)nnc1-c1cc2cc(Br)ccc2o1 7.3%
Cc1ccccc1OCC(=O)NCC(=O)OCC(=O)c1ccc2ccccc2c1 -2%
CCC(=NC1CC(C)(C)NC(C)(C)C1)C1=C(O)CC(C)(C)CC1=O 3.6%
COc1ccc(C(C(=O)NCc2ccccc2)N(Cc2cccs2)C(=O)c2cnccn2)cc1 (stereo not given) 47%
Clc1cccc(N=C2NN=C(c3ccc4c(c3)OCCO4)CS2)c1 24.7%
Cc1cc(C(=O)NCCCc2ccccc2)no1 10.8%
Cc1ccc(N2CCN(C3=NC(=O)/C(=C\c4cccs4)S3)CC2)cc1 4.4%
Cc1nc(SCC(=O)N2CCc3ccccc3C2)c2c(C)c(C)sc2n1 20%
CCOc1ccc(NCCC(=O)c2ccc3c(c2)OCO3)cc1 37.9%
CCc1ccccc1NC(=O)CSc1nnc([C@@H](NC(=O)OC(C)(C)C)C(C)C)o1 8%
O=C(NCc1ccc2c(c1)OCO2)C12CC3CC(CC(C3)C1)C2 26.4%
CCOC(=O)N1CCN(CC(=O)n2c(C)c(C)c3ccccc32)CC1 37.1%
CC(C)(C)Oc1ncc(Br)c(OC(C)(C)C)n1 -12.1%
CCOc1ccc(OCc2ccc(C(=O)Nc3cccc(C)n3)o2)cc1 35.8%
Cc1ccc2c(C(=O)CN3CCCC3)c(C)[nH]c2c1 26.2%
CC(=O)OCc1cc(=O)n(C)c(=O)n1C 1.9%
Nc1cc(=O)nc(SCc2ccccc2)n1Cc1ccco1 32.6%
CC1CCCC(C)N1CCCNC(=O)c1cc2c(=O)n(C)c3ccccc3c2n1C (stereo not given) -9.2%
CC(C)Oc1ccc(Oc2ccc(C(F)(F)F)cn2)cc1 23.2%
CCC(C)(C)n1nnnc1CN1CCN(c2nc3ccc(C)cc3cc2C#N)CC1 0.3%
CCC1(CC)NC(=O)N(CC(=O)OCC(=O)Nc2ccc(C(F)(F)F)cc2)C1=O -6.3%
COC(=O)c1cc(OC)c(OC)cc1NC(=O)CSc1ccc(C)cc1 29.5%
CCOc1cc(/C=C2/N=C(c3ccc(C(C)(C)C)cc3)OC2=O)cc(Cl)c1OS(C)(=O)=O 14.4%
Cc1oc(-c2ccccc2Cl)[n+]([O-])c1C 8.4%
CCOC(=O)c1ccc(NC(=O)CS(=O)(=O)c2cn(CC)c3ccccc23)cc1 20.6%
COc1cc(C2C(C#N)=C(N)Oc3n[nH]c(-c4ccccn4)c32)cc(OC)c1OC (stereo not given) 1.9%
O=C(CCCN1C(=O)CSc2ncccc21)N1CCN(c2cccc(C(F)(F)F)c2)CC1 34%
Cc1cccc(-n2c(O)c(C=Nc3ccccc3N)c(=O)[nH]c2=O)c1 -2.2%
CCOc1cc(CNCCN(C)C)c(Cl)cc1OCC(=O)NCCc1ccccc1 -1.1%
O=C(/C=C/c1cc2c(cc1Br)OCO2)NCc1ccc(Cl)cc1 -11.1%
O=C(c1cccc(F)c1)N1CCN(c2ccc([N+](=O)[O-])c(N3CCCCC3)c2)CC1 49%
O=C(NCC1CCCO1)C(C(=O)c1ccccc1)n1cc(Cl)ccc1=O (stereo not given) -6.7%
Cc1ccc(NC(=O)c2cc(-c3ccc(C)o3)nc3ccccc23)nc1 -3.9%
Cc1ccccc1-n1c(C)cc(/C=N/NC(=O)c2ccc(CN3CCOCC3)cc2)c1C 24.3%
COc1ccc(Cc2nnc(NC(=O)Cc3cccs3)s2)cc1 17.2%
CCOc1cc(-c2cc(-c3ccc(OC)cc3)nc(N)c2C#N)ccc1O 19.9%
Cn1c(SCC(=O)C(C)(C)C)nnc1-c1ccccn1 33.5%
CCOC(=O)C1CCCN(C(=O)c2ccc(CS(=O)(=O)c3ccc(Br)cc3)o2)C1 (stereo not given) 34.7%
Cc1ccc(C(=O)N2CCCCCC2)cc1Br 26.6%
Cc1ccc2nc(-c3ccc(SCC(=O)Nc4cc(C)on4)nc3)[nH]c2c1 -9.6%
CC(C)(O)C(=O)NN(C(=O)c1ccccc1)c1cccc(Br)c1 2.5%
COc1cccc(N2CCN(C(=O)C3CCCN(S(=O)(=O)c4cnc[nH]4)C3)CC2)c1 (stereo not given) 25.3%
O=C1CC(c2cccc(Br)c2)C2=C(CCCC2=O)N1 (stereo not given) 11.9%
Cc1ccc(C(=O)N/N=C/c2sc(=O)n(Cc3cccc(C(=O)O)c3)c2Cl)cc1 22.8%
CS(=O)(=O)N1CCN(C(=O)Cc2ccccc2)CC1 16.8%
COc1ccccc1NC(=O)CC(NCCN(C)C)C(=O)O (stereo not given) -1.5%
COC(=O)C(C)N(C#N)c1nc(C)nc(C)n1 (stereo not given) 15.2%
CCOc1cc(/C=N/O)cc(Br)c1OC 45.6%
Cc1n[nH]c(C)c1S(=O)(=O)N1CCCC(C(=O)NCC2COc3ccccc3O2)C1 (stereo not given) 15.3%
Cc1nc(N2CCCC2C(=O)O)c2oc3ccccc3c2n1 (stereo not given) 2.4%
Cc1ccc(-c2c3c(=O)n(C)c(=O)n(C)c3cn2-n2cnnc2)cc1 -18.4%
CC1CN(C2CCCCC2)c2nc3c(c(=O)n(C)c(=O)n3C)n2C1 (stereo not given) 29.5%
O=C(CN1C(=O)COc2ccccc21)Nc1ccc(F)cc1 33.4%
O=C(CN(c1ccc2c(c1)OCCO2)S(=O)(=O)c1ccccc1)Nc1ccc2c(c1)OCO2 26.7%
CCCCn1c(SCC(=O)NCC2CCCO2)nc2ccc(N3CCOCC3)cc2c1=O (stereo not given) 34.3%
Cn1c(=O)n(C)c2cc(C(=O)Nc3ccc4c(c3)OCO4)ccc21 -13.9%
CCC(C(=O)NC1CCCC1)N(C(=O)c1snc(C(N)=O)c1N)c1ccc2c(c1)OCCO2 (stereo not given) -2.4%
O=C1c2cccnc2C(=O)N1Cc1cccs1 21.3%
COc1cc(OC)c(C(=O)Nc2ccc(N(C)C)cc2)cc1OC -11%
COC(=O)c1ccc(/C=N\n2c(C)nnc2C)cc1 8.4%
CC(=O)NC1CC2CCCC(C1)N2CC(=O)Nc1ccccc1 (stereo not given) 11.5%
COC(=O)C1=C(C)NC2=C(C(=O)c3ccccc32)C1c1ccc(-c2ccc(C(=O)O)cc2)o1 (stereo not given) 44.5%
C=CCC(NCCCO)c1cccc(OC)c1OC (stereo not given) -15.9%
O=c1[nH]c(-c2cccs2)nc2ccccc12 1.4%
Cc1ccc2nc(NCCCNC(=O)c3cnccn3)c(C#N)cc2c1 17.1%
CCOc1cccc(C(=O)Nc2nnc(-c3cccs3)s2)c1 2.2%
O=C(NCc1ccc(Cl)cc1)c1cc2c(nc3sccn32)s1 14.8%
COc1cccc(C(=O)Nc2c3c(nn2-c2cccc(C)c2C)CS(=O)(=O)C3)c1OC -2.2%
CCOC(=O)c1cc2n(c1N)-c1ccccc1C2=O 26.7%
CCn1c(-c2ccoc2C)n[nH]c1=S 1.3%
Nc1cc(OC(=O)c2ccccc2Br)nn1S(=O)(=O)c1ccccc1 12.4%
O=C(CNC(=O)OCc1ccccc1)Oc1cc2oc(=O)cc(-c3ccccc3)c2cc1Cl 27.8%
CC(C)C(C(=O)NC1CCCCC1)N(CC1CCCO1)C(=O)CNS(=O)(=O)c1ccc(F)cc1 (stereo not given) -10.8%

inhibition, active:
COc1ccc2c(c1)cc1n2CCN=C1NN 92.9%
Cc1noc(C)c1S(=O)(=O)N(CC(=O)NCc1ccc(Cl)cc1)c1ccc2c(c1)OCO2 72.8%
Cc1ccc(C)c(N2C(=O)CS/C2=N\NC(=O)c2ccccc2Cl)c1 63.7%
CC1(C)CC(=O)C(C=NCCN2CCN(C(=S)Nc3cccc(Cl)c3)CC2)=C(O)C1 60.5%
O=C(CCS(=O)(=O)c1ccccc1)Nc1nc2c(s1)CCCC2 73.9%
O=C(CCN1c2ccccc2Sc2ccccc21)Nc1ccccc1 80.2%
CCOC(=O)C1=C(c2ccccc2)N=C2SCC(=O)N2C1c1ccc(O)c(OC)c1 (stereo not given) 79.4%
Cc1ccc(C(=O)OCC(=O)NCc2ccc3c(c2)OCO3)s1 64%
c1ccc(COc2ccccc2CNCc2cccnc2)cc1 59.4%
Cn1cccc1Cc1nnc(SCC(=O)NCc2ccc3c(c2)OCO3)n1CCc1ccccc1 88.3%
O=S(N1CCCCCC1)C12CC3CC(CC(C3)C1)C2 (stereo not given) 77.6%
COc1ccc(-c2noc(CSc3ccc(C)cc3)n2)cc1 78.6%
Cc1ccnc(N2CCCC(C(=O)Nc3cc(F)ccc3C)C2)n1 (stereo not given) 99.2%
CCCCOc1ccc(C(=O)NCc2ccncc2)cc1 76.1%
CCC1(C)Cc2c(sc3nc(SC)nc(N)c23)CO1 (stereo not given) 80.9%
COc1ccccc1C(=O)N1CCN=C1SCc1cccnc1 88.2%
CCOC(=O)C1CCN(C(=O)Nc2ccc(Cl)cc2)CC1 63.1%
Cc1ccc(-c2csc(N(Cc3ccco3)C(=O)c3cccs3)n2)cc1 68.5%
CCC(=O)N1CCN=C1SCc1ccc(F)cc1 78.7%
C=CCNC(=O)c1cc2nc(C3CC3)cc(C(F)F)n2n1 51.2%
COc1ccc(S(=O)(=O)Nc2ccc3c(c2)OCO3)cc1Cl 100%
CCN(Cc1ccccc1)C(=O)CSc1nc(C)cc2c1C(=O)OC2 72.3%

Source: PubChem BioAssay AID778 (Sanford-Burnham Center for Chemical Genomics, 2007)
